From PubChem BioAssay (NCATS)
“And” between values parts separate entries of the source, which are not always exact repeats. Equal values may be shown once. Results filed as inconclusive are left out. A structure can be active in one record and inactive in another. The source made the active and inactive calls. The call rests on the fitted dose curve; in most records, active means well fitted inhibition curve with a large enough effect; inconclusive means small, poorly fitted or top-dose-only effect; inactive means flat fitted curve, though single readings scatter.

Legend:
[1] = test system: CRL-7250; experiment: Cytotoxic Profiling of Annotated Libraries Using Quantitative High-Throughput Screening (AID 1296008); conditions: Five cell lines viability, CellTiter-Glo ATP luminescence, 48-72 h; max response: stronger effect = lower value; on max response: on the % scale 0 is the no-effect control and ±100 the full control effect
Method in brief: (§1)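 Cells exposed to compounds for 48 or 72 hr at 37 degrees Celsius. Viability read as ATP-coupled luminescence with CellTiter-Glo after 10 min at room temperature.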

[2] = test system: HEK293; experiment: as above; conditions: Five cell lines viability, CellTiter-Glo ATP luminescence, 48-72 h; max response: stronger effect = lower value
Method in brief: as §1

[3] = test system: HaCat; experiment: as above; conditions: Five cell lines viability, CellTiter-Glo ATP luminescence, 48-72 h; max response: stronger effect = lower value
Method in brief: as §1

[4] = test system: FAB9; experiment: qHTS profiling for inhibitors of Plasmodium falciparum proliferation (AID 504749); conditions: P. falciparum in erythrocytes, SYBR Green DNA, 72 h; series mostly up to 28.7 µM
Method in brief: (§2)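 Each compound contacts P. falciparum-infected red blood cells for 72 h at 37 C; lysis buffer (Tris, EDTA, saponin, Triton X, SYBR Green I) is added and fluorescence measured next morning; values normalized to controls.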

[5] = test system: GB4; experiment: as above; conditions: P. falciparum in erythrocytes, SYBR Green DNA, 72 h; series mostly up to 28.7 µM
Method in brief: as §2

[6] = test system: HB3; experiment: as above; conditions: P. falciparum in erythrocytes, SYBR Green DNA, 72 h; series mostly up to 28.7 µM
Method in brief: as §2

[7] = test system: ICS; experiment: as above; conditions: P. falciparum in erythrocytes, SYBR Green DNA, 72 h; series mostly up to 28.7 µM
Method in brief: as §2

[8] = test system: JCK; experiment: as above; conditions: P. falciparum in erythrocytes, SYBR Green DNA, 72 h; series mostly up to 28.7 µM
Method in brief: as §2

[9] = test system: N140; experiment: as above; conditions: P. falciparum in erythrocytes, SYBR Green DNA, 72 h; series mostly up to 28.7 µM
Method in brief: as §2

[10] = test system: P93_24; experiment: as above; conditions: P. falciparum in erythrocytes, SYBR Green DNA, 72 h; series mostly up to 28.7 µM
Method in brief: as §2

[11] = test system: P94_40; experiment: as above; conditions: P. falciparum in erythrocytes, SYBR Green DNA, 72 h; series mostly up to 28.7 µM
Method in brief: as §2

[12] = test system: PAD; experiment: as above; conditions: P. falciparum in erythrocytes, SYBR Green DNA, 72 h; series mostly up to 28.7 µM
Method in brief: as §2

[13] = test system: PC15; experiment: as above; conditions: P. falciparum in erythrocytes, SYBR Green DNA, 72 h; series mostly up to 28.7 µM
Method in brief: as §2

[14] = test system: PC26; experiment: as above; conditions: P. falciparum in erythrocytes, SYBR Green DNA, 72 h; series mostly up to 28.7 µM
Method in brief: as §2

[15] = test system: PC49; experiment: as above; conditions: P. falciparum in erythrocytes, SYBR Green DNA, 72 h; series mostly up to 28.7 µM
Method in brief: as §2

[16] = test system: SC27B; experiment: as above; conditions: P. falciparum in erythrocytes, SYBR Green DNA, 72 h; series mostly up to 28.7 µM
Method in brief: as §2

[17] = test system: TAB109; experiment: as above; conditions: P. falciparum in erythrocytes, SYBR Green DNA, 72 h; series mostly up to 28.7 µM
Method in brief: as §2

[18] = test system: TAB113; experiment: as above; conditions: P. falciparum in erythrocytes, SYBR Green DNA, 72 h; series mostly up to 28.7 µM
Method in brief: as §2

[19] = test system: TAB165; experiment: as above; conditions: P. falciparum in erythrocytes, SYBR Green DNA, 72 h; series mostly up to 28.7 µM
Method in brief: as §2

[20] = test system: W2; experiment: as above; conditions: P. falciparum in erythrocytes, SYBR Green DNA, 72 h; series mostly up to 28.7 µM
Method in brief: as §2
Further: nearly all actives have a fitted effect of over 60% in size.
Potency means the concentration at half of the fitted maximal effect.

CCCCC/C(C=O)=C\c1ccccc1
inactive: max response [1] -6.23% | outcome [2] | max response [3] 1.14%

CC(C)c1c(C(=O)Nc2ccccc2)c(-c2ccccc2)c(-c2ccc(F)cc2)n1CC[C@@H](O)C[C@@H](O)CC(=O)O
active: Potency [1] 6.68 µM and 2.73 µM

C[C@H](NC(CCc1ccccc1)C(=O)O)C(=O)N1CCC[C@H]1C(=O)O (some centres undefined)
inactive: outcome [1] | max response [2] 3.49% | outcome [3]

CC(C)(C(=O)O)c1ccc(C(O)CCCN2CCC(C(O)(c3ccccc3)c3ccccc3)CC2)cc1 (centres undefined)
inactive: max response [1] -9.99% | outcome [1] | max response [2] 4.11% | outcome [2] | outcome [3]

CC[N+](CC)(CC)CCOc1ccc(/C=C/c2ccccc2)cc1
active: Potency [1] 1.06 µM | Potency [2] 4.73 µM | Potency [3] 8.41 µM

CN(C)CCCN1c2ccccc2CCc2ccccc21
inactive: max response [1] 0.991% | max response [3] -28.4%
active: Potency [2] 13.3 µM

CCOC(=O)[C@H](CCc1ccccc1)N[C@@H](C)C(=O)N1C(=O)N(C)C[C@H]1C(=O)O
inactive: Potency [4] | Potency [5] | Potency [6] | Potency [7] | Potency [8] | Potency [9] | Potency [10] | Potency [11] | Potency [12] | Potency [13] | Potency [14] | Potency [15] | Potency [16] | Potency [17] | Potency [18] | Potency [19] | Potency [20] | max response [1] 1.6% | outcome [1] | max response [2] -1.24% | outcome [2] | max response [3] 0.859% | outcome [3]

C[C@@H]1C[C@H]2[C@@H]3C[C@H](F)C4=CC(=O)C=C[C@]4(C)[C@@]3(F)[C@@H](O)C[C@]2(C)[C@@]1(O)C(=O)CO
inactive: max response [1] -4.29% | outcome [1] | max response [2] -7.17% | outcome [2] | max response [3] -8.88% and 2.84%

OCC(O)CN1CCN(c2ccccc2)CC1 (centres undefined)
inactive: Potency [4] | Potency [5] | Potency [6] | Potency [7] | Potency [8] | Potency [9] | Potency [10] | Potency [11] | Potency [12] | Potency [13] | Potency [14] | Potency [15] | Potency [16] | Potency [17] | Potency [18] | Potency [19] | Potency [20] | max response [1] 0.497% and 1.49% | max response [2] -1.21% | outcome [2] | max response [3] -30%

O=c1[nH]cnc2c1ncn2[C@@H]1O[C@H](CO)[C@@H](O)[C@H]1O
inactive: max response [1] -10.1% and -4.73% | max response [2] 3.98% | outcome [2] | outcome [3]

CN(C)CCCO[C@@H]1[C@H]2OC(C)(C)O[C@H]2O[C@@H]1C(O)CO (some centres undefined)
inactive: max response [1] -6.03% | outcome [2] | outcome [3]

CC(C(O)c1ccc(O)cc1)N1CCC(Cc2ccccc2)CC1 (centres undefined)
active: Potency [5] 7.57 µM | Potency [10] 11.2 µM | Potency [19] 8.91 µM | Potency [20] 4.26 µM
inactive: Potency [4] | Potency [15] | max response [1] -1.07% | outcome [1] | max response [3] -22.6% | outcome [3]

CCCCOc1cc(C(=O)OCCN(CC)CC)ccc1N
inactive: Potency [4] | Potency [5] | Potency [6] | Potency [7] | Potency [8] | Potency [9] | Potency [10] | Potency [11] | Potency [12] | Potency [13] | Potency [14] | Potency [15] | Potency [16] | Potency [17] | Potency [18] | Potency [19] | Potency [20] | max response [1] -0.166% | outcome [1] | max response [2] -17.2% and -4.15% | max response [3] 1.81% | outcome [3]

CC/C=C(\C(=O)N[C@@H]1C(=O)N2C(C(=O)OCOC(=O)C(C)(C)C)=C(COC(N)=O)CS[C@H]12)c1csc(N)n1
inactive: max response [1] -3.67% | max response [2] 1.21% | max response [3] -0.519% and -7.83%

CCN(CC)C(=O)Nc1ccc(OCC(O)CNC(C)(C)C)c(C(C)=O)c1 (centres undefined)
inactive: max response [1] -2.26% and 4.22% | max response [2] -6.49% | outcome [2] | outcome [3]

Cc1ncc([N+](=O)[O-])n1CC(O)CCl (centres undefined)
inactive: max response [1] 0.168% | outcome [2] | outcome [3]

CC(=O)NC(Cc1ccccc1)C(=O)O (centres undefined)
inactive: Potency [4] | Potency [5] | Potency [6] | Potency [7] | Potency [8] | Potency [9] | Potency [10] | Potency [11] | Potency [12] | Potency [13] | Potency [14] | Potency [15] | Potency [16] | Potency [17] | Potency [18] | Potency [19] | max response [1] 2.75% | outcome [1] | max response [2] 1.21% and -5.41% | max response [3] -9.27% | outcome [3]

Cc1cc(C(C#N)c2ccc(Cl)cc2)c(Cl)cc1NC(=O)c1cc(I)cc(I)c1O (centres undefined)
inactive: Potency [4] | Potency [5] | Potency [6] | Potency [7] | Potency [8] | Potency [9] | Potency [10] | Potency [11] | Potency [12] | Potency [13] | Potency [14] | Potency [15] | Potency [16] | Potency [17] | Potency [18] | Potency [19] | max response [1] -2.5% | outcome [1] | max response [2] -12.9% | max response [3] -17.7% | outcome [3]
active: Potency [2] 23.7 µM
